{
  "source": "PubChem BioAssay AID1566",
  "about": "(Sanford-Burnham Center for Chemical Genomics, 2009)",
  "note": "“And” between values parts separate entries of the source, which are not always exact repeats. Equal values may be shown once. Among all 290,000 compounds or so, about 1,800 (0.62%) were called active. The sample holds actives, similar compounds and a random draw of the others, so the mix is not that of the screen. Values without a mark were called inactive. Cut-off read from the data, not from the text of the source: active = inhibition above about 50%; inactive = the rest.",
  "data": [
    {"experiment": "NOD2 signaling inhibitors, cell-based, luminescence, uHTS, HEK293 (AID 1566)", "conditions": "HEK293 NOD2/NF-kB luciferase reporter, at 4 µM, active compounds read high", "values": [
      {"molecule": "Nn1c(-c2ccc(F)cc2)nc2ccccc2c1=O", "inhibition": "12.9%"},
      {"molecule": "CCCCCC(C)NC(=O)c1ccoc1C", "note": "(stereo not drawn)", "inhibition": "12.6%"},
      {"molecule": "O=C(Nc1nc2cc3c(cc2s1)OCCO3)c1cccc(N2C(=O)CCC2=O)c1", "inhibition": "-37.4%"},
      {"molecule": "OCCNc1ncnc2ccc(Br)cc12", "inhibition": "23%"},
      {"molecule": "CCOC(=O)C(=CNc1ccc(C#N)cc1)C(=O)OCC", "inhibition": "8.2%"},
      {"molecule": "Cc1ccc(NC(=O)Nc2ccc3c(c2)CCC3)cc1C", "inhibition": "-15.3%"},
      {"molecule": "Cc1cccc(OCC(=O)Nc2nc3ccc([N+](=O)[O-])cc3s2)c1", "inhibition": "35%"},
      {"molecule": "O=C(O)CC1NC(=O)N(c2ccc(Cl)cc2)C1=O", "note": "(stereo not drawn)", "inhibition": "5.4%"},
      {"molecule": "BrC(=C\\c1ccccc1)/C=N/Nc1nc(N2CCOCC2)nc(N2CCOCC2)n1", "inhibition": "-54.1%"},
      {"molecule": "CCCC(=O)N(CCN1CCOCC1)c1nc2c(OCC)cccc2s1", "inhibition": "5.2%"},
      {"molecule": "COc1ccc(CNC(=O)c2ccc3ccccc3n2)cc1", "inhibition": "0.9%"},
      {"molecule": "Cc1nnsc1C(=O)NC1CCCc2c1cnn2-c1ccc(F)cc1F", "note": "(stereo not drawn)", "inhibition": "49.3%"},
      {"molecule": "O=C(Oc1ccc(Cl)c2cccnc12)c1cccc([N+](=O)[O-])c1", "inhibition": "13.8%"},
      {"molecule": "Cc1c(CC(=O)N[C@@H](C)C(=O)O)c(=O)oc2cc3occ(-c4ccccc4)c3cc12", "inhibition": "14%"},
      {"molecule": "CCN1CCN(CC(=O)N2c3ccccc3Sc3ccccc32)CC1", "inhibition": "21.1%"},
      {"molecule": "CCCn1ncc(CN2CCC(Oc3ccc(C(=O)N4CCCC4)cc3)CC2)c1C", "inhibition": "-37.8%"},
      {"molecule": "COC(=O)c1ccc(NC(=O)c2cccc(N3C(=O)C4C5C=CC(C6CC56)C4C3=O)c2)cc1", "note": "(stereo not drawn)", "inhibition": "58.5% (active)"},
      {"molecule": "COC(=O)C1=C(C)NC(C)=C(C(=O)OC)C1c1ccccn1", "inhibition": "2.3%"},
      {"molecule": "O=C(NCCc1ccccc1)C1CCCN(c2ncnc3c2nc2n3CCCCC2)C1", "note": "(stereo not drawn)", "inhibition": "18.5%"},
      {"molecule": "COCc1cc(=O)[nH]c(Nc2nc3ccc(C)cc3o2)n1", "inhibition": "62.8% (active)"},
      {"molecule": "C#CCOc1c(Cl)cc(/C=C2/C(=O)ON=C2C)cc1OC", "inhibition": "6.6%"},
      {"molecule": "COc1ccc2oc(=O)c(C(C)=O)cc2c1", "inhibition": "19.5%"},
      {"molecule": "CCc1c(C)nc2c(C)cccc2c1SCCC#N", "inhibition": "12.6%"},
      {"molecule": "Cc1noc(C)c1C(=O)NCc1ccccc1", "inhibition": "16.6%"},
      {"molecule": "CCc1cccc(C)c1NC(=O)c1ccoc1C", "inhibition": "4.5%"},
      {"molecule": "O=C(NCCc1cccc(Cl)c1)c1ccc(OC2CCN(Cc3ccccn3)CC2)cc1", "inhibition": "53.1% (active)"},
      {"molecule": "CCOC(=O)N1CCN(C(=O)c2ccc3c(c2)NC(=O)/C(=C/c2ccccc2)S3)CC1", "inhibition": "9.6%"},
      {"molecule": "Cc1cc(C2=NNC(=NC3CC3)SC2)c(C)n1-c1ccccc1", "inhibition": "90.5% (active)"},
      {"molecule": "Cc1n(Cc2ccccc2)c2ccccc2[n+]1Cc1ccccc1", "inhibition": "22%"},
      {"molecule": "COc1ccc(-c2cc(C(F)(F)F)c(C#N)c(SCC(=O)O)n2)cc1", "inhibition": "9.7%"},
      {"molecule": "CCn1c(CNc2ccc(Cl)cc2)nnc1SCC(=O)OC1CCCCC1", "inhibition": "4.4%"},
      {"molecule": "O=C(COc1ccc(S(=O)(=O)NCc2ccccc2)cc1)NCC1CCCO1", "note": "(stereo not drawn)", "inhibition": "-3%"},
      {"molecule": "CC[n+]1c(C)sc2cc(C)ccc21", "inhibition": "5.7%"},
      {"molecule": "Cc1ccc2nc(C)c(CN3CCN(c4ccc([N+](=O)[O-])cc4Cl)CC3)n2c1", "inhibition": "52.7% (active)"},
      {"molecule": "COc1ccc2cc(/C=C3\\SC(=S)NC3=O)c(N3CCOCC3)nc2c1", "inhibition": "42.8%"},
      {"molecule": "CSc1ccc(C2N=C(c3ccccc3)NO2)cc1", "note": "(stereo not drawn)", "inhibition": "-83.4%"},
      {"molecule": "CCOc1ccc(/C=C/C(=O)Nc2ccc3[nH]c(=O)[nH]c3c2)cc1", "inhibition": "6.2%"},
      {"molecule": "COc1cccc(OCCn2c(C)c(/C=N/n3cnnc3)c3ccccc32)c1", "inhibition": "10.9%"},
      {"molecule": "CCN(CC)c1ccc2cc(C(N)=O)c(=O)oc2c1", "inhibition": "-17.6%"},
      {"molecule": "O=C(Nc1nc(-c2ccccc2)cs1)c1ccc(N2CCOCC2)c([N+](=O)[O-])c1", "inhibition": "68.1% (active)"},
      {"molecule": "COC(=O)[C@H](C)NC(=O)NC1CCCc2ccccc21", "note": "(stereo partly drawn)", "inhibition": "3.2%"},
      {"molecule": "COc1ccccc1/C=C/C(=O)/C=C/c1ccccc1O", "inhibition": "50.2% (active)"},
      {"molecule": "COc1ccc(S(=O)(=O)N/N=C\\c2ccc3c(c2)OCO3)c(OC)c1", "inhibition": "51.2% (active)"},
      {"molecule": "COC(=O)Cc1ccc(NC(=O)c2ccc(C)c(C)c2)cc1", "inhibition": "-48.4%"},
      {"molecule": "O=C(/C=C/c1ccccc1)NC(=S)Nc1ccccc1O", "inhibition": "0.9%"},
      {"molecule": "CC(NC(=O)Nc1ccccn1)N1C(=O)C2C3C=CC(C3)C2C1=O", "note": "(stereo not drawn)", "inhibition": "15.9%"},
      {"molecule": "O=C(N/N=C/c1ccc([N+](=O)[O-])cc1)c1cc2ccccc2o1", "inhibition": "30.1%"},
      {"molecule": "CCN1CCN(C2=C(NS(=O)(=O)c3ccc(C)cc3)C(=O)c3ccccc3C2=O)CC1", "inhibition": "38%"},
      {"molecule": "Cc1ccc(C(=O)N/C(=C\\c2ccc(-c3ccccc3[N+](=O)[O-])o2)C(=O)NCCCN(C)C)cc1", "inhibition": "49.4%"},
      {"molecule": "CCOC(=O)c1ccc(N2C(=O)C(CC(N)=O)N(NC(=O)c3cccc(F)c3)C2=S)cc1", "note": "(stereo not drawn)", "inhibition": "4.2%"},
      {"molecule": "Cc1ncc(CO)c(/C=N/N=C/c2ccccc2O)c1O", "inhibition": "-28%"},
      {"molecule": "O=C(c1cnccn1)N1CCc2c([nH]c3ccccc23)C1c1cccc(Cl)c1", "note": "(stereo not drawn)", "inhibition": "-198%"},
      {"molecule": "O=C(COc1cccc(C(F)(F)F)c1)Nc1ccc(S(=O)(=O)N2CCCC2)cc1", "inhibition": "-5.9%"},
      {"molecule": "O=C(NCc1ccccc1)N1CCOCC1", "inhibition": "-1.5%"},
      {"molecule": "CCOc1ccc(-c2nc3n(c(=O)c2C#N)CCS3)cc1", "inhibition": "-0.8%"},
      {"molecule": "CSc1ncccc1C(=O)OCC(=O)c1cc(C)n(CC2CCCO2)c1C", "note": "(stereo not drawn)", "inhibition": "5.9%"},
      {"molecule": "O=C(CCCCn1c(=O)c2ccccc2n(CC(=O)Nc2ccccc2)c1=O)NCc1ccco1", "inhibition": "3.3%"},
      {"molecule": "COc1ccc(NC(=O)CN(c2ccc([N+](=O)[O-])cc2)S(=O)(=O)c2ccccc2)cc1", "inhibition": "-17.8%"},
      {"molecule": "CC1CCN(C(=O)c2ccc(CS(=O)(=O)Cc3ccccc3)cc2)CC1", "inhibition": "12.8%"},
      {"molecule": "COc1ccc(Nc2cc(Sc3ccc(OC)cc3)ncn2)cc1", "inhibition": "55.2% (active)"},
      {"molecule": "c1ccc(-c2ccccc2OCCCN2CCOCC2)cc1", "inhibition": "-29.3%"},
      {"molecule": "Cc1ccc(C2CC(c3cccs3)=NN2C(=O)CCl)cc1", "note": "(stereo not drawn)", "inhibition": "37.3%"},
      {"molecule": "O=C(O)c1ccc(-n2cc(-c3cc4ccccc4oc3=O)[nH]c2=S)cc1", "inhibition": "27.5%"},
      {"molecule": "CN(C)C(=O)c1ccc2c3c(cccc13)CC2", "inhibition": "17.8%"},
      {"molecule": "CN(Cc1nc(Cc2ccccc2F)no1)Cc1cccc2ncccc12", "inhibition": "19.2%"},
      {"molecule": "O=c1[nH]c(SCc2ccccc2F)nc2ccccc12", "inhibition": "8.9%"},
      {"molecule": "COc1ccc(CCNc2oc(COc3ccccc3)nc2C#N)cc1", "inhibition": "-27.2%"},
      {"molecule": "O=C(Nc1nnc(S(=O)(=O)N2CCCCC2)s1)c1ccc(Cl)cc1", "inhibition": "47.8%"},
      {"molecule": "COCCN=C1NN=C(c2cc(C)n(CC3CCCO3)c2C)CS1", "note": "(stereo not drawn)", "inhibition": "19.4%"},
      {"molecule": "Cc1cccc(Nc2nc(N)nc(CSC(=S)N3CCOCC3)n2)c1", "inhibition": "-21.1%"},
      {"molecule": "O=C(N/N=C/c1cc([N+](=O)[O-])ccc1O)NC12CC3CC(CC(C3)C1)C2", "inhibition": "64% (active)"},
      {"molecule": "CCN(CC)S(=O)(=O)c1ccc(C)c(NC(=O)/C=C/c2cccs2)c1", "inhibition": "-13.1%"},
      {"molecule": "CC(=O)CSc1nnc(Cc2ccc([N+](=O)[O-])cc2)o1", "inhibition": "9.2%"},
      {"molecule": "Cc1ccc(COc2ccc(-c3nnco3)cc2)cc1", "inhibition": "-78.6%"},
      {"molecule": "Cc1cc(C=C2C(=O)c3ccccc3C2=O)c(C)n1-c1cccc(C(=O)O)c1", "inhibition": "-11.1%"},
      {"molecule": "O=C(COC(=O)c1ccccc1O)Nc1cccc(S(=O)(=O)NC2=NCCCCC2)c1", "inhibition": "14.9%"},
      {"molecule": "O=C(c1ccc(S(=O)(=O)Cc2cc(F)ccc2F)c([N+](=O)[O-])c1)N1CCCC1", "inhibition": "3.3%"},
      {"molecule": "Cc1cccc(-n2cc(C(=O)O)c(=O)cc2C)c1", "inhibition": "1.7%"},
      {"molecule": "CC(NS(=O)(=O)c1ccc(Cl)cc1)C(=O)N1CCOCC1", "note": "(stereo not drawn)", "inhibition": "-4.3%"},
      {"molecule": "COc1ccccc1C(=O)NCCC(=O)NCCOc1ccccc1", "inhibition": "16.2%"},
      {"molecule": "O=C(O)Cc1sc(NCCc2ccccc2)nc1-c1ccc(F)cc1", "inhibition": "-6.1%"},
      {"molecule": "COc1ccc(F)cc1CN1CCN(c2ncnc3scc(-c4ccccc4)c23)CC1", "inhibition": "19.8%"},
      {"molecule": "CCOc1ccccc1/C=N/Nc1ccccc1[N+](=O)[O-]", "inhibition": "-58%"},
      {"molecule": "COc1ccccc1NC(=O)c1sc2nc(N3CCOCC3)c3c(c2c1N)CCCC3", "inhibition": "50% (active)"},
      {"molecule": "CCOc1cccc(/C=N/NC(=O)c2cc(C3CC3)[nH]n2)c1O", "inhibition": "63.2% (active)"},
      {"molecule": "COC(=O)N1C(=O)[C@](c2ccsc2)(C(C)C)N1C(=O)OC", "inhibition": "32.8%"},
      {"molecule": "COc1cc(COc2ccc(-c3nnco3)cc2)ccc1OC(F)F", "inhibition": "6.2%"},
      {"molecule": "COc1ccc(/C=N/n2cnc3c([nH]c4ccc(F)cc43)c2=O)cc1CN1CCCC1", "inhibition": "12.1%"},
      {"molecule": "COc1ccc(C(CC(=O)N2CCCC2)C(C)C)cc1", "note": "(stereo not drawn)", "inhibition": "-6.1%"},
      {"molecule": "O=C(O)CSc1nc2ccccc2s1", "inhibition": "0.2% and -11.4%"},
      {"molecule": "O=[N+]([O-])c1cccc(-c2cc(C(F)(F)F)n3nc(-c4ccccc4)cc3n2)c1", "inhibition": "26.1%"},
      {"molecule": "O=[N+]([O-])c1cc(Cl)ccc1NCCNc1ncc(C(F)(F)F)cc1Cl", "inhibition": "12.4%"},
      {"molecule": "Fc1ccccc1CNc1ncnc2sccc12", "inhibition": "56.7% (active)"},
      {"molecule": "OC1(c2cccnc2)CCN(Cc2nnnn2C2CCCCC2)CC1", "inhibition": "19.2%"},
      {"molecule": "CCCOc1ccc(C(O)(CCC)CCN2CCCCC2)cc1", "note": "(stereo not drawn)", "inhibition": "3.4%"},
      {"molecule": "O=C(c1ccc(Cl)cc1)N1CCCCC(Sc2nnc(-c3ccc4c(c3)OCO4)o2)C1=O", "note": "(stereo not drawn)", "inhibition": "29.1%"},
      {"molecule": "Cc1oc2c(c1C(=O)O)C(=O)c1ccccc1C2=O", "inhibition": "19%"},
      {"molecule": "O=C(NCCN1CCOCC1)c1ccc(Cl)c(Cl)c1", "inhibition": "-11.3%"}
    ]}
  ]
}
